Publication PMC7862700, “An all-to-all approach to the identification of sequence-specific readers for epigenetic DNA modifications on cytosine”

Key:
Assay in all cases: DAPPL (digital affinity profiling via proximity ligation, sequencing); 10 mM Tris-HCl pH 7.5, 50 mM NaCl, 1 mM DTT, 4% glycerol, room temperature, 30 min; GST-TFs on glutathione beads, 16-mer random dsDNA library, 0.1% formaldehyde crosslink after washing; high values mean tight binding
FLI1 = target: T1, FLI1 (Homo sapiens, UniProt Q01543 1-452); conditions: protein: recombinant; tags: N-terminal GST; dsDNA, one strand shown
T1 sequence: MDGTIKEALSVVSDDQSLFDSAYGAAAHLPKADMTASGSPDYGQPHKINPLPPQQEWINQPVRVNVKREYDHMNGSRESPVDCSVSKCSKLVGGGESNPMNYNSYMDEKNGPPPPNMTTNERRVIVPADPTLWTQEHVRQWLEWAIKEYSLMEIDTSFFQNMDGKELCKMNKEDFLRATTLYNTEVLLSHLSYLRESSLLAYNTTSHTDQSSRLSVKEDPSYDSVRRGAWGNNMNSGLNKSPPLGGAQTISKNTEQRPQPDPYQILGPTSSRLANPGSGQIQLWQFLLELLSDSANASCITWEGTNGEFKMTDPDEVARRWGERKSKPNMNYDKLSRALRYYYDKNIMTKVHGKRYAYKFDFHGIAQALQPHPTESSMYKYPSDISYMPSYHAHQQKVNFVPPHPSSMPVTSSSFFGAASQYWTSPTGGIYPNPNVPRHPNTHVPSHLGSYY
Summary of the method: (§1)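 A tag-only sample was pooled with DNA-barcoded human transcription factors that had been expressed in yeast as GST fusions and captured on glutathione beads. The pools were incubated for 30 min at room temperature with 200 nmole of a random double-stranded 16-mer DNA library in Tris/NaCl/DTT/glycerol buffer, then washed, crosslinked with 0.1% formaldehyde, proximity-ligated (BsaI/T4 ligase, 1 h, 37 °C), PCR-amplified and sequenced on an Illumina NextSeq500. Binding signal is each hexamer's read frequency for a factor divided by its frequency for the tag-only sample.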

ELK1 = target: T2, ELK1 (Homo sapiens, UniProt P19419 1-428); conditions: protein: recombinant; tags: N-terminal GST; dsDNA, one strand shown
T2 sequence: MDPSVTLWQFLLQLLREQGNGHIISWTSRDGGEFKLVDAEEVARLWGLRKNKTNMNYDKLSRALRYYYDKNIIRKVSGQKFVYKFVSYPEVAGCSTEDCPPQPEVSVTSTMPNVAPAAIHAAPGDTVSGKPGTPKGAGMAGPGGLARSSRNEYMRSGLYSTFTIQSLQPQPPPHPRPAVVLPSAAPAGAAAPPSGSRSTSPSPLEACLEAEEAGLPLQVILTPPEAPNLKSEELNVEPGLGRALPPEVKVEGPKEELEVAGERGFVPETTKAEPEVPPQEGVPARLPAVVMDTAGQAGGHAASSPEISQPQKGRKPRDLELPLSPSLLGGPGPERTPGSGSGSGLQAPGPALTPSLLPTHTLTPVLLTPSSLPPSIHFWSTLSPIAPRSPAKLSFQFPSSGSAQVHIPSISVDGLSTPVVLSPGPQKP
Summary of the method: as §1

GABPA = target: T3, GABPA (Homo sapiens, UniProt Q06546 1-454); conditions: protein: recombinant; tags: N-terminal GST; dsDNA, one strand shown
T3 sequence: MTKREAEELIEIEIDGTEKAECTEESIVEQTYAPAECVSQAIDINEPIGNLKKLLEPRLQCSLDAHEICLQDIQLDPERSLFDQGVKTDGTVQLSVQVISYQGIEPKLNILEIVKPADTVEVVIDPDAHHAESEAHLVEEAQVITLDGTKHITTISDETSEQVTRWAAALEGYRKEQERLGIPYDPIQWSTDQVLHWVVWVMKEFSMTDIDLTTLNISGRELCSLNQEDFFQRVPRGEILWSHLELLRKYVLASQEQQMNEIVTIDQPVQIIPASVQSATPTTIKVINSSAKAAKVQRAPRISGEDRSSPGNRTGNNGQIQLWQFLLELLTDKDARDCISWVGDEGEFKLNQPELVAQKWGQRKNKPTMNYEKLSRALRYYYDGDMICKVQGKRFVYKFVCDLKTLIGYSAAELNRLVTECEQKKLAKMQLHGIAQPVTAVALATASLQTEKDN
Summary of the method: as §1

ERG = target: T4, ERG (Homo sapiens, UniProt P11308 1-479); conditions: protein: recombinant; tags: N-terminal GST; dsDNA, one strand shown
T4 sequence: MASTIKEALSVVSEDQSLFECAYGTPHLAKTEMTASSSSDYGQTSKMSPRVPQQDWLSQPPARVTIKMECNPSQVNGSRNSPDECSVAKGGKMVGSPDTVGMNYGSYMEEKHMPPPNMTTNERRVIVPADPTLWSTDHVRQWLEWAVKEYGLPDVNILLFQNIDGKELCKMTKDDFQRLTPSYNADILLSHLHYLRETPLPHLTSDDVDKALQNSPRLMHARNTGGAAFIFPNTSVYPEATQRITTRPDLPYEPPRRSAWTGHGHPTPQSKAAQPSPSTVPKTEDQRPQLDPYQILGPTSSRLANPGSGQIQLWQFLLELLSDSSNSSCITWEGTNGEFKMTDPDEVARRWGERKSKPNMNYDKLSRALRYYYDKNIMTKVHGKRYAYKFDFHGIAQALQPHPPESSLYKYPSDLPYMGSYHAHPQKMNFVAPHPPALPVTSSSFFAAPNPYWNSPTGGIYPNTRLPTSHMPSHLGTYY
Summary of the method: as §1

ELF1 = ELF1 (Homo sapiens, UniProt P32519 1-619); conditions: protein: recombinant; tags: N-terminal GST; dsDNA, one strand shown
Sequence of ELF1 (P32519 whole entry): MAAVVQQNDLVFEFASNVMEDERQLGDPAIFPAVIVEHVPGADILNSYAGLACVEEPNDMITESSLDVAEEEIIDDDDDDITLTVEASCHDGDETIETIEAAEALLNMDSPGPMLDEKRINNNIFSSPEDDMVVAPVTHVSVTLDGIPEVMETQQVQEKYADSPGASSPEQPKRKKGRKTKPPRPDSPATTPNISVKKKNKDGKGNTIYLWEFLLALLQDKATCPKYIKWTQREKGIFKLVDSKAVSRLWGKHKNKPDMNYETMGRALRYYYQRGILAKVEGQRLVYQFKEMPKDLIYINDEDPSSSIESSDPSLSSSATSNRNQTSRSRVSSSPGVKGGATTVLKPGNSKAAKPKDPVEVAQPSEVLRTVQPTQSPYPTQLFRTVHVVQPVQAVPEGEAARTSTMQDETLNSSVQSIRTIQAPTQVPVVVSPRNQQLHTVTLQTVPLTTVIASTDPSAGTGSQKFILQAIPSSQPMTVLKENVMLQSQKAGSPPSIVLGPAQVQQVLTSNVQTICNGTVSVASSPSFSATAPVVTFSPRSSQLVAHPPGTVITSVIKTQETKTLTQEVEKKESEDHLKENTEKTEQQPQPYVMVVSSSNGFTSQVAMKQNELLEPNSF
Summary of the method: as §1

EHF = target: T5, EHF (Homo sapiens, UniProt Q9NZC4 1-300); conditions: protein: recombinant; tags: N-terminal GST; dsDNA, one strand shown
T5 sequence: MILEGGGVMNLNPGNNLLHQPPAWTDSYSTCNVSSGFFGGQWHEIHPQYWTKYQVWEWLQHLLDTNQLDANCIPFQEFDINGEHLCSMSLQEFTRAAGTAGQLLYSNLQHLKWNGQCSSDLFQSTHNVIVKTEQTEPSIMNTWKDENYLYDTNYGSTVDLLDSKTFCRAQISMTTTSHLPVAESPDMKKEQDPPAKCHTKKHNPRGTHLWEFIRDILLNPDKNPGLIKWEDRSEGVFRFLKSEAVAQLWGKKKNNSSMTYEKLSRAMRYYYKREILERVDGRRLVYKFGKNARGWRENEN
Summary of the method: as §1

SPI1 = SPI1 (Homo sapiens, UniProt P17947 1-270); conditions: protein: recombinant; tags: N-terminal GST; dsDNA, one strand shown
Summary of the method: as §1

SPIB = SPIB (Homo sapiens, UniProt Q01892 1-262); conditions: protein: recombinant; tags: N-terminal GST; dsDNA, one strand shown
Sequence of SPIB (Q01892 whole entry): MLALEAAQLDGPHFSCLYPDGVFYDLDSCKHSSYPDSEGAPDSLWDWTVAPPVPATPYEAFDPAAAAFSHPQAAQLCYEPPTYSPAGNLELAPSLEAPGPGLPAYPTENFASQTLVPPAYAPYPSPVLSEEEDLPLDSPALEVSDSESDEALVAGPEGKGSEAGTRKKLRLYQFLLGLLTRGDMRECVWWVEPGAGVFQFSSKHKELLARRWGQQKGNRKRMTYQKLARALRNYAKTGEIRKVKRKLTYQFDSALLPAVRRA
Summary of the method: as §1

ELK3 = target: T6, ELK3 (Homo sapiens, UniProt P41970 1-407); conditions: protein: recombinant; tags: N-terminal GST; dsDNA, one strand shown
T6 sequence: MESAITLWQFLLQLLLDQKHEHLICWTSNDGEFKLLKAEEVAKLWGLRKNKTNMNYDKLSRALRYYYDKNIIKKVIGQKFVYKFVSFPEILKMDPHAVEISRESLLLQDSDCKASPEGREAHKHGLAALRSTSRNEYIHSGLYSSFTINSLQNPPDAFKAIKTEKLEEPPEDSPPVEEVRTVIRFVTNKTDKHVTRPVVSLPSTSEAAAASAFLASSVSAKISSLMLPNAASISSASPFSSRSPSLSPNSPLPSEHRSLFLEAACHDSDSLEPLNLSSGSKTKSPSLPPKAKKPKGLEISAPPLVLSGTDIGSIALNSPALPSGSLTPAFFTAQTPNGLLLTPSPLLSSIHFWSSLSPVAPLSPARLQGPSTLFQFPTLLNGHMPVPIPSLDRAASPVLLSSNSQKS
Summary of the method: as §1

FEV = target: T7, FEV (Homo sapiens, UniProt Q99581 1-238); conditions: protein: recombinant; tags: N-terminal GST; dsDNA, one strand shown
T7 sequence: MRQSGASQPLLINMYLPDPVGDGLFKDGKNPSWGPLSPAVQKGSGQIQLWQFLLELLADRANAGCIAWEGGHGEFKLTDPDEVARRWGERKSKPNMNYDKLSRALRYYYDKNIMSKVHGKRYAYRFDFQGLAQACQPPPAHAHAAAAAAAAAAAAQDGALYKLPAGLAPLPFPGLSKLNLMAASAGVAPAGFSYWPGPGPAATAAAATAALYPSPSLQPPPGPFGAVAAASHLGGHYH
Summary of the method: as §1

ETV5 = ETV5 (Homo sapiens, UniProt P41161 1-510); conditions: protein: recombinant; tags: N-terminal GST; dsDNA, one strand shown
Sequence of ETV5 (P41161 whole entry): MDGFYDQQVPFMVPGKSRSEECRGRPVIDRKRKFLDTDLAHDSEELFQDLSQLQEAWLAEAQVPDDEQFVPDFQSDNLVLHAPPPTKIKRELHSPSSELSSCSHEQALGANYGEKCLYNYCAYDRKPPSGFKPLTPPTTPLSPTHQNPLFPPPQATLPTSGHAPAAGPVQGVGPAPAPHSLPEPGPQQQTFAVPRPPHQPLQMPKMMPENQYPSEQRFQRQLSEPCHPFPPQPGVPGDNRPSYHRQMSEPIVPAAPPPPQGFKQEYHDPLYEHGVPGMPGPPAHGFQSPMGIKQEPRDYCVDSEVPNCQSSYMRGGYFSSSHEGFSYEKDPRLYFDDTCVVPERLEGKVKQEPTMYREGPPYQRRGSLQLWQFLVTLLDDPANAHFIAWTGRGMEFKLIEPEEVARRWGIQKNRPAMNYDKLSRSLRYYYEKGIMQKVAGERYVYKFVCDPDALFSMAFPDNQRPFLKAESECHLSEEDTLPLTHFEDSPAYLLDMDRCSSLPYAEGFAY
Summary of the method: as §1

HSF1 = HSF1 (Homo sapiens, UniProt Q00613 1-529); conditions: protein: recombinant; tags: N-terminal GST; chain copies: 3; dsDNA, one strand shown
Sequence of HSF1 (Q00613 whole entry): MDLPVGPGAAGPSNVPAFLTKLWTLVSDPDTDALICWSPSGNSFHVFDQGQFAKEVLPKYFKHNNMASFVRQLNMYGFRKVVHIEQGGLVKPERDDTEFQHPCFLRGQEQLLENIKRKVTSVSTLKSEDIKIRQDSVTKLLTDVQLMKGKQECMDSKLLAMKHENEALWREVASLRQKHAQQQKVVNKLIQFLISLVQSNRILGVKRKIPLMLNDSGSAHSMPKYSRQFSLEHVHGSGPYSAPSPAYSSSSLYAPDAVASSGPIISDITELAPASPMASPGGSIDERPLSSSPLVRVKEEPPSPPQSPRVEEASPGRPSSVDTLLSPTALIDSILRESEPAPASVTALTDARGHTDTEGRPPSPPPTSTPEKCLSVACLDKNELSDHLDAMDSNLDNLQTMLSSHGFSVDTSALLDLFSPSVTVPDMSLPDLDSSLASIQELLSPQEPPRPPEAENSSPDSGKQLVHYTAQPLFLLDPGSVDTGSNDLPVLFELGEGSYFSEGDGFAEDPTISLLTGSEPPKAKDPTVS
Summary of the method: as §1

SPIC = target: T8, SPIC (Homo sapiens, UniProt Q8N5J4 1-248); conditions: protein: recombinant; tags: N-terminal GST; dsDNA, one strand shown
T8 sequence: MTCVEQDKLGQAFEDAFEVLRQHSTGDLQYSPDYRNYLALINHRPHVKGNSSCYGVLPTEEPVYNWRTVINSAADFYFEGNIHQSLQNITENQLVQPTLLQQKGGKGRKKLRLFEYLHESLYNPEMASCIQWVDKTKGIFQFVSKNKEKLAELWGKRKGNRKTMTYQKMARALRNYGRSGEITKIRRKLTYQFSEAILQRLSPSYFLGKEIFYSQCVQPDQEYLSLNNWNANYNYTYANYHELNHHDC
Summary of the method: as §1

ELF4 = ELF4 (Homo sapiens, UniProt Q99607 1-663); conditions: protein: recombinant; tags: N-terminal GST; dsDNA, one strand shown
Sequence of ELF4 (Q99607 whole entry): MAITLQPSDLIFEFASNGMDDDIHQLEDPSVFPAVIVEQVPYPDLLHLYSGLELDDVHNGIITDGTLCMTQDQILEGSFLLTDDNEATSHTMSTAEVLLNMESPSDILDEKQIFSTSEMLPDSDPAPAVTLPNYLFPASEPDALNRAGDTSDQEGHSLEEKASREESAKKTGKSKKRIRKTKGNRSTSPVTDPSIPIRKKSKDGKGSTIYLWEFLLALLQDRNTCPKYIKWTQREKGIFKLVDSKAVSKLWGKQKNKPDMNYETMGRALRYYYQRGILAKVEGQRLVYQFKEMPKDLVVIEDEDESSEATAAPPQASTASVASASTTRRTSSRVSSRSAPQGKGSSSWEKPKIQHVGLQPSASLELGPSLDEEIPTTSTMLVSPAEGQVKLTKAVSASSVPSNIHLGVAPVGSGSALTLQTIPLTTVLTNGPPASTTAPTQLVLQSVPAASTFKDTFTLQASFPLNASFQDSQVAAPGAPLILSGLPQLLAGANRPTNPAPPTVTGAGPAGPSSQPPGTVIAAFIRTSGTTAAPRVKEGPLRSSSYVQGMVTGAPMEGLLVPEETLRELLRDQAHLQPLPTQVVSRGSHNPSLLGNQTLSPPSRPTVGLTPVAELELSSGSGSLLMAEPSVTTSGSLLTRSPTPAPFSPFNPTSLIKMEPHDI
Summary of the method: as §1

ELK4 = target: T9, ELK4 (Homo sapiens, UniProt P28324-2 1-405); conditions: protein: recombinant; tags: N-terminal GST; dsDNA, one strand shown
T9 sequence: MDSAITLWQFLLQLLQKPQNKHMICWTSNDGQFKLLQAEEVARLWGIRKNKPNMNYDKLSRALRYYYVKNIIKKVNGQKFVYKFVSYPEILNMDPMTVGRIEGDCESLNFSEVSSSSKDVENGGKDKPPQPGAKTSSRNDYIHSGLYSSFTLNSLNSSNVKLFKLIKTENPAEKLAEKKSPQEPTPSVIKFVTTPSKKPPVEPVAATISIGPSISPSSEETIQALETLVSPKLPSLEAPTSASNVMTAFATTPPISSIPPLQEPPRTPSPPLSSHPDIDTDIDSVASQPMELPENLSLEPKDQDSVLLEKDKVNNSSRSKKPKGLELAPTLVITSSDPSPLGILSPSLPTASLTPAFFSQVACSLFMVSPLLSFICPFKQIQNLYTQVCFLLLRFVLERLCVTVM
Summary of the method: as §1

ETV2 = target: T10, ETV2 (Homo sapiens, UniProt O00321 1-342); conditions: protein: recombinant; tags: N-terminal GST; dsDNA, one strand shown
T10 sequence: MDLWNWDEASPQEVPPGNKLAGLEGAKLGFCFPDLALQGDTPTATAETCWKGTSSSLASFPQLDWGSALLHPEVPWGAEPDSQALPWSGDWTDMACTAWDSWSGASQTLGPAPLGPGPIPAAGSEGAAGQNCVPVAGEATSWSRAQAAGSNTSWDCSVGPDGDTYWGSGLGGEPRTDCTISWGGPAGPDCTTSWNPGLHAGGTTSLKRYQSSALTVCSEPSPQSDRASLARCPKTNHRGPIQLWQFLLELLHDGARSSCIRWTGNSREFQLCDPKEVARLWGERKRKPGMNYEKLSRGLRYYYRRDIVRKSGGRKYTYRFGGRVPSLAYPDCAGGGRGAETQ
Summary of the method: as §1

ELF3 = target: T11, ELF3 (Homo sapiens, UniProt P78545 1-371); conditions: protein: recombinant; tags: N-terminal GST; dsDNA, one strand shown
T11 sequence: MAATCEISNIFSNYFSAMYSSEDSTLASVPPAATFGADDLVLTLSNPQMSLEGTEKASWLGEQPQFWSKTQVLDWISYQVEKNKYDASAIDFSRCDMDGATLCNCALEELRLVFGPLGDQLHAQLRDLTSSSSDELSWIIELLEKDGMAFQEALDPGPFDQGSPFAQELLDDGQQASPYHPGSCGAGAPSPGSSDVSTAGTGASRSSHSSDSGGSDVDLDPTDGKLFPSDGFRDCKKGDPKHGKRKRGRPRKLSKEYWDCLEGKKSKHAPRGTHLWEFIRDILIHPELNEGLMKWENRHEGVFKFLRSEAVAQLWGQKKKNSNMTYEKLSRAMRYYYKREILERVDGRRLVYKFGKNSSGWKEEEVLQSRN
Summary of the method: as §1

CRX = CRX (Homo sapiens, UniProt O43186 1-299); conditions: protein: recombinant; tags: N-terminal GST; dsDNA, one strand shown
Sequence of CRX (O43186 whole entry): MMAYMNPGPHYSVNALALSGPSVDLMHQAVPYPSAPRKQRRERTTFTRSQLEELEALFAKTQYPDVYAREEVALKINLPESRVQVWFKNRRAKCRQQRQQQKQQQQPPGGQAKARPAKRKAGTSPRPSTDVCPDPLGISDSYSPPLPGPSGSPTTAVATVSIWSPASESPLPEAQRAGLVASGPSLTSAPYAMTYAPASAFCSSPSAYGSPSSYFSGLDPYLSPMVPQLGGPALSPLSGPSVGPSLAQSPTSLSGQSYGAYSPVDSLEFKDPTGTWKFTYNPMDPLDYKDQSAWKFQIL
Summary of the method: as §1

ETV1 = ETV1 (Homo sapiens, UniProt P50549 1-477); conditions: protein: recombinant; tags: N-terminal GST; dsDNA, one strand shown
Sequence of ETV1 (P50549 whole entry): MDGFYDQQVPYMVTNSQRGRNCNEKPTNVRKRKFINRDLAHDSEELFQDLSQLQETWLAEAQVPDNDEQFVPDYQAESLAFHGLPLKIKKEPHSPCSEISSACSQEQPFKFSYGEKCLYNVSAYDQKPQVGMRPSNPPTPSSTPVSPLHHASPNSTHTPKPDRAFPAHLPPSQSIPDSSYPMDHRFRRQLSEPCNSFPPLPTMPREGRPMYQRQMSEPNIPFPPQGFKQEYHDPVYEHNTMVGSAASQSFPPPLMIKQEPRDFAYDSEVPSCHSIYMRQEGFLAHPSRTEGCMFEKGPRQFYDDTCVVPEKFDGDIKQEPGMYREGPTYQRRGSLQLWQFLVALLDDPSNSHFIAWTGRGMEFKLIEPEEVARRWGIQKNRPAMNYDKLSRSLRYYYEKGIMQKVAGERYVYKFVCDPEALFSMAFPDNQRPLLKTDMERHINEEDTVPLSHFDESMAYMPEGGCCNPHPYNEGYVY
Summary of the method: as §1

Sequence: AACTCT
- binding signal (FLI1): 1.32 fold enrichment (6-mer frequency, TF over GST control)
- binding signal (ELK1): 1.37 fold enrichment (6-mer frequency, TF over GST control)
- binding signal (GABPA): 1.31 fold enrichment (6-mer frequency, TF over GST control)
- binding signal (ERG): 1.33 fold enrichment (6-mer frequency, TF over GST control)
- binding signal (ELF1): 1.5 fold enrichment (6-mer frequency, TF over GST control)
- binding signal (EHF): 1.33 fold enrichment (6-mer frequency, TF over GST control)
- binding signal (SPI1): 1.28 fold enrichment (6-mer frequency, TF over GST control)
- binding signal (SPIB): 1.28 fold enrichment (6-mer frequency, TF over GST control)
- binding signal (ELK3): 1.26 fold enrichment (6-mer frequency, TF over GST control)
- binding signal (FEV): 1.31 fold enrichment (6-mer frequency, TF over GST control)
- binding signal (ETV5): 1.36 fold enrichment (6-mer frequency, TF over GST control)
- binding signal (HSF1): 1.4 fold enrichment (6-mer frequency, TF over GST control)
- binding signal (SPIC): 1.6 fold enrichment (6-mer frequency, TF over GST control)
- binding signal (ELF4): 1.36 fold enrichment (6-mer frequency, TF over GST control)
- binding signal (ELK4): 1.24 fold enrichment (6-mer frequency, TF over GST control)
- binding signal (ETV2): 1.24 fold enrichment (6-mer frequency, TF over GST control)
- binding signal (ELF3): 1.44 fold enrichment (6-mer frequency, TF over GST control)
- binding signal (CRX): 1.37 fold enrichment (6-mer frequency, TF over GST control)
- binding signal (ETV1): 1.36 fold enrichment (6-mer frequency, TF over GST control)
